Data from the supplement of paper PMC10849652.
About 8,800 targets were measured; listed, in parts, are those with a hit and a random draw of the rest. About 0.5% of all pairs of compound and target were hits.

Tests used:
Assay in all cases: log2 fold change, soluble protein after heating vs DMSO (PISA); higher = thermal stabilisation; K562 lysate, 10 uM; active = over 0.2 and 3.5 SD of the protein, either way, in both replicates (recomputed)
ibrutinib = compound: C=CC(=O)N1CCC[C@@H](n2nc(-c3ccc(Oc4ccccc4)cc3)c3c(N)ncnc32)C1 [ibrutinib]
How it was run: (§1)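 Values give the log-two fold change in thermal stability against solvent controls, from duplicates. Crude K562 extract at 1 mg/mL protein, made by dounce homogenisation in PBS pH 7.4 with 1 mM MgCl2, was treated with 10 μM compound for 30 min. After 3 min heating across 48°C-58°C, aliquots were pooled, adjusted to 0.5% NP-40 at 4°C and centrifuged at 21,000xg for 90 min. The supernatant was measured by TMTpro 16plex LC-MS/MS with channel sums equalised.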

[1] = compound: CC(=O)c1cnc2ccc(-c3cc(Cl)c(O)c(Cl)c3)nc2c1N[C@H]1CC[C@H](CN(C)C)CC1
How it was run: as §1

ralimetinib = compound: CC(C)(C)Cn1c(N)nc2ccc(-c3[nH]c(C(C)(C)C)nc3-c3ccc(F)cc3)nc21 [ralimetinib]
How it was run: as §1

[2] = compound: CC(C)(O)CC(=O)NCCn1ccc2ncnc(Nc3ccc(Oc4cccc(C(F)(F)F)c4)c(Cl)c3)c21
How it was run: as §1

[3] = compound: CC(C)C1=C2N=C(C=C(N2N=C1)NCC3=CC=CC=C3)NCCCCCCN
How it was run: as §1

[4] = compound: CC1=C(C(CC(=O)N1)C2=CC=C(C=C2)C(F)(F)F)C(=O)NC3=C(C=C4C(=C3)C=NN4)F
How it was run: as §1

[5] = compound: CC1=C(C2=C(C=C1)C(=O)C3=CC=CC=C3N2CCCN)C
How it was run: as §1

[6] = compound: CC1=C(C=C(C=C1)NC(=O)C2=CC(=CC=C2)C(C)(C)C#N)NC3=CC4=C(C=C3)N=CN(C4=O)C
How it was run: as §1

[7] = compound: CC1=C(C=C(C=C1)NC(=O)C2=CC(=CC=C2)N(C)C)NC(=O)C3=CC=C(C=C3)O
How it was run: as §1

[8] = compound: CC1=CC=C(C=C1)SC2=C3C=C(SC3=CN=C2)C(=O)N
How it was run: as §1

vemurafenib = compound: CCCS(=O)(=O)Nc1ccc(F)c(C(=O)c2c[nH]c3ncc(-c4ccc(Cl)cc4)cc23)c1F [vemurafenib]
How it was run: as §1

[9] = compound: CCCS(=O)(=O)Nc1ccc(F)c(C(=O)c2c[nH]c3ncc(Cl)cc23)c1F
How it was run: as §1

barasertib = compound: CCN(CCCOc1ccc2c(Nc3cc(CC(=O)Nc4cccc(F)c4)[nH]n3)ncnc2c1)CCOP(=O)(O)O [barasertib]
How it was run: as §1

[10] = compound: CC[C@@H]1C(=O)N(C)c2cnc(Nc3ccc(C(=O)NC4CCN(C)CC4)cc3OC)nc2N1C1CCCC1
How it was run: as §1

volasertib = compound: CC[C@@H]1C(=O)N(C)c2cnc(Nc3ccc(C(=O)N[C@H]4CC[C@H](N5CCN(CC6CC6)CC5)CC4)cc3OC)nc2N1C(C)C [volasertib]
How it was run: as §1

[11] = compound: CCn1c(C(=O)N(C2CC2)C2CC2)cc2c3c(ncn3C)c(Nc3cc(C)n(C)n3)nc21
How it was run: as §1

[12] = compound: CCn1cc(-c2ccnc3[nH]c(-c4cccc(CN(C)C)c4)cc23)c(-c2ccc(NC(=O)N(C)C)cc2)n1
How it was run: as §1

[13] = compound: CN1CCC(CNc2ccc3ncc(-c4cccc(OC(F)(F)F)c4)n3n2)CC1
How it was run: as §1

saracatinib = compound: CN1CCN(CCOc2cc(OC3CCOCC3)c3c(Nc4c(Cl)ccc5c4OCO5)ncnc3c2)CC1 [saracatinib]
How it was run: as §1

sotrastaurin = compound: CN1CCN(c2nc(C3=C(c4c[nH]c5ccccc45)C(=O)NC3=O)c3ccccc3n2)CC1 [sotrastaurin]
How it was run: as §1

Measured: log2 fold change

TPM1 isoform 4 (UniProt P09493)
UniProt P09493, sequence (P09493 whole entry, looked up): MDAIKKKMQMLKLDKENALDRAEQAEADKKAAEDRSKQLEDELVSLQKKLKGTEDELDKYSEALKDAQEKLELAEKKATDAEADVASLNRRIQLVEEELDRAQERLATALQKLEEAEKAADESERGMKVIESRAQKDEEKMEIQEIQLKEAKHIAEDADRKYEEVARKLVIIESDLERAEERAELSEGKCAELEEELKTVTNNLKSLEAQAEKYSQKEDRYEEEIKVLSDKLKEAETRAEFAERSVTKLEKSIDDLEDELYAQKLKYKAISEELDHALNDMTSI
inactive: ibrutinib -0.019 | [1] 0.009 | ralimetinib 0.001 | [2] -0.011 | [3] -0.024 | [4] -0.011 | [5] 0.062 | [6] 0.011 | [7] -0.022 | [8] 0.001 | vemurafenib -0.049 | [9] -0.012 | barasertib -0.036 | [10] -0.018 | volasertib 0.033 | [11] 0.013 | [12] 0.106 | [13] -0.149 | saracatinib 0.031 | sotrastaurin -0.012

TEX30 (UniProt Q5JUR7)
UniProt Q5JUR7, sequence (Q5JUR7 whole entry, looked up): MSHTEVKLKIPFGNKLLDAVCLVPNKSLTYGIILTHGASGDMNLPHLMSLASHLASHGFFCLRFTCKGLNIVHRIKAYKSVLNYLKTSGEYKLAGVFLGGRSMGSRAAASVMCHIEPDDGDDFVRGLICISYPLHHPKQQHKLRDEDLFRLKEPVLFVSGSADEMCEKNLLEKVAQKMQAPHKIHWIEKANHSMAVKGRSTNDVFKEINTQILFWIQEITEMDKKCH
inactive: ibrutinib 0.17 | [1] 0.003 | ralimetinib 0.047 | [2] -0.053 | [3] -0.045 | [4] -0.033 | [5] 0.016 | [6] -0.027 | [7] 0.019 | [8] 0.019 | vemurafenib 0.008 | [9] 0.033 | barasertib 0.109 | [10] -0.077 | volasertib -0.051 | [11] 0.005 | [12] -0.301 | [13] 0.088 | saracatinib -0.011 | sotrastaurin -0.023

TBRG4 (UniProt Q969Z0)
inactive: ibrutinib 0.014 | [1] 0.025 | ralimetinib 0.002 | [2] -0.023 | [3] -0.011 | [4] 0.001 | [5] 0.062 | [6] -0.041 | [7] 0.044 | [8] -0.023 | vemurafenib -0.016 | [9] 0.008 | barasertib 0.051 | [10] -0.075 | volasertib -0.079 | [11] 0.048 | [12] 0.052 | [13] -0.128 | saracatinib 0.026 | sotrastaurin 0.013

TCF3 (UniProt P15923)
inactive: ibrutinib 0.001 | [1] 0.027 | ralimetinib 0.014 | [2] -0.028 | [3] -0.005 | [4] -0.034 | [5] -0.074 | [6] -0.061 | [7] -0.045 | [8] -0.016 | vemurafenib -0.01 | [9] 0.002 | barasertib 0.012 | [10] 0.129 | volasertib 0.002 | [11] 0.047 | [12] 0.028 | [13] 0.043 | saracatinib -0.158 | sotrastaurin 0.002

TRMT10A (UniProt Q8TBZ6)
inactive: ibrutinib -0.002 | [1] -0.003 | ralimetinib 0.021 | [2] -0.01 | [3] -0.033 | [4] 0.009 | [5] -0.031 | [6] 0.06 | [7] -0.022 | [8] 0.07 | vemurafenib 0.005 | [9] -0.025 | barasertib -0.08 | [10] 0.118 | volasertib -0.014 | [11] -0.005 | [12] -0.027 | [13] 0.029 | saracatinib -0.014 | sotrastaurin 0.006

TUBB6 (UniProt Q9BUF5)
inactive: ibrutinib -0.005 | [1] 0.012 | ralimetinib 0.023 | [2] -0.038 | [3] 0.027 | [4] 0.012 | [5] 0.025 | [6] -0.024 | [7] -0.009 | [8] 0.025 | vemurafenib 0.007 | [9] 0.002 | barasertib -0.015 | [10] 0.003 | volasertib -0.068 | [11] -0.007 | [12] -0.019 | [13] 0.014 | saracatinib 0.032 | sotrastaurin -0.024

TBC1D2B (UniProt Q9UPU7)
UniProt Q9UPU7, sequence (Q9UPU7 whole entry, looked up): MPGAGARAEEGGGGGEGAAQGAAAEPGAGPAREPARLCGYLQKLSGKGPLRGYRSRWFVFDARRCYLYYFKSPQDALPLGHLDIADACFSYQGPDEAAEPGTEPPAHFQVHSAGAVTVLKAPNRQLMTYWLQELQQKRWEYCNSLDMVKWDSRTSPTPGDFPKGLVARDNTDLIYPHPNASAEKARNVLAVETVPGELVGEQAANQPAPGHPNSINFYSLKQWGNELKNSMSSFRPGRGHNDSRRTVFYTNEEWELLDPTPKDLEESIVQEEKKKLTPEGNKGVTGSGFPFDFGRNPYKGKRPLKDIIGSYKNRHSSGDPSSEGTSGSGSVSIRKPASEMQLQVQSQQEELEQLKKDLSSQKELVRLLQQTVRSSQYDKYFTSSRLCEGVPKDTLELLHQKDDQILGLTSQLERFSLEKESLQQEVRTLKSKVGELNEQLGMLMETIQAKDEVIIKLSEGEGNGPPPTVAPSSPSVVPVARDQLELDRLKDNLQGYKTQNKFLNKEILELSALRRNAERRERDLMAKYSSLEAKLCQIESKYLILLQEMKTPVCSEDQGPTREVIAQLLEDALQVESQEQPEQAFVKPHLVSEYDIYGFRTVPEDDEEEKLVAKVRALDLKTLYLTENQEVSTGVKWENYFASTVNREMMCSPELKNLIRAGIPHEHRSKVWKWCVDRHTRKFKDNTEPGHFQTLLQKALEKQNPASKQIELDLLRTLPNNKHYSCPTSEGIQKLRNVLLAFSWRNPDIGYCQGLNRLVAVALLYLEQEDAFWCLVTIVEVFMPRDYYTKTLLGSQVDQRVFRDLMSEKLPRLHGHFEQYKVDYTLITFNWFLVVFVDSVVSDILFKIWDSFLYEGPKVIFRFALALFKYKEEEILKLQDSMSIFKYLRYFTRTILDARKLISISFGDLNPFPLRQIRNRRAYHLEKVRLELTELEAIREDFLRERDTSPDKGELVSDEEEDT
inactive: ibrutinib 0.075 | [1] -0.017 | ralimetinib 0.008 | [2] 0.003 | [3] -0.054 | [4] 0.058 | [5] 0.006 | [6] -0.03 | [7] 0.031 | [8] 0.025 | vemurafenib 0.037 | [9] 0.014 | barasertib 0.001 | [10] 0.012 | volasertib -0.099 | [11] -0.018 | [12] 0.004 | [13] -0.041 | saracatinib 0.033 | sotrastaurin 0.062

TIMM44 (UniProt O43615)
UniProt O43615, sequence (O43615 whole entry, looked up): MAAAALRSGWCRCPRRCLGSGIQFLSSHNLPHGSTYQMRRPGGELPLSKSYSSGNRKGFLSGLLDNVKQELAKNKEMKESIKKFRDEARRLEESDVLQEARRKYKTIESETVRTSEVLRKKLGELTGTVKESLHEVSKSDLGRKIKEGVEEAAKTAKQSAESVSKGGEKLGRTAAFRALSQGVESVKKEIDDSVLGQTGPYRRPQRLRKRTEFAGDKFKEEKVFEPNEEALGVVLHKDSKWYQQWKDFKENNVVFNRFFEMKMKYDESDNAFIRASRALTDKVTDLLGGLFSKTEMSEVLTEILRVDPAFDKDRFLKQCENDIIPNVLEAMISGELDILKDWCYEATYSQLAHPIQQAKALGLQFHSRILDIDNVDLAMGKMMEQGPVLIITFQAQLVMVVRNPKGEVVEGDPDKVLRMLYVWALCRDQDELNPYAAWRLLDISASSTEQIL
inactive: ibrutinib 0.03 | [1] 0.005 | ralimetinib -0.008 | [2] -0.076 | [3] 0.013 | [4] 0.066 | [5] 0.025 | [6] -0.035 | [7] -0.005 | [8] 0.015 | vemurafenib -0.035 | [9] -0.017 | barasertib 0.07 | [10] -0.006 | volasertib -0.034 | [11] 0.022 | [12] -0.02 | [13] -0.065 | saracatinib 0.012 | sotrastaurin -0.026

TRMT12 (UniProt Q53H54)
UniProt Q53H54, sequence (Q53H54 whole entry, looked up): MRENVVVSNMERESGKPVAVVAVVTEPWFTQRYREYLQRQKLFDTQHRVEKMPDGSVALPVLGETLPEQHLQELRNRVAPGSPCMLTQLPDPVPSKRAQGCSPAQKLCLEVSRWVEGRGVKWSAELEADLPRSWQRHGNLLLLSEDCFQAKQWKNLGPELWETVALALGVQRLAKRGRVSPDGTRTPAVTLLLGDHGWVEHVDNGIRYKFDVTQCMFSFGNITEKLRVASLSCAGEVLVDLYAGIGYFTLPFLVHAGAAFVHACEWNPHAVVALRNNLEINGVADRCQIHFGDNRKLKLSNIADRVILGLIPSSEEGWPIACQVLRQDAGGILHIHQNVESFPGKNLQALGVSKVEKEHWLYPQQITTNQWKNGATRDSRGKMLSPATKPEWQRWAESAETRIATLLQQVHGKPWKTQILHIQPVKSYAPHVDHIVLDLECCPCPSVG
inactive: ibrutinib -0.083 | [1] -0.009 | ralimetinib 0.094 | [2] 0.063 | [3] -0.018 | [4] -0.081 | [5] -0.048 | [6] 0.036 | [7] 0.033 | [8] -0.031 | vemurafenib 0.059 | [9] -0.009 | barasertib 0.068 | [10] -0.17 | volasertib -0.052 | [11] 0.047 | [12] -0.303 | [13] 0.281 | saracatinib -0.021 | sotrastaurin -0.047

TPX2 (UniProt Q9ULW0)
UniProt Q9ULW0, sequence (Q9ULW0 whole entry, looked up): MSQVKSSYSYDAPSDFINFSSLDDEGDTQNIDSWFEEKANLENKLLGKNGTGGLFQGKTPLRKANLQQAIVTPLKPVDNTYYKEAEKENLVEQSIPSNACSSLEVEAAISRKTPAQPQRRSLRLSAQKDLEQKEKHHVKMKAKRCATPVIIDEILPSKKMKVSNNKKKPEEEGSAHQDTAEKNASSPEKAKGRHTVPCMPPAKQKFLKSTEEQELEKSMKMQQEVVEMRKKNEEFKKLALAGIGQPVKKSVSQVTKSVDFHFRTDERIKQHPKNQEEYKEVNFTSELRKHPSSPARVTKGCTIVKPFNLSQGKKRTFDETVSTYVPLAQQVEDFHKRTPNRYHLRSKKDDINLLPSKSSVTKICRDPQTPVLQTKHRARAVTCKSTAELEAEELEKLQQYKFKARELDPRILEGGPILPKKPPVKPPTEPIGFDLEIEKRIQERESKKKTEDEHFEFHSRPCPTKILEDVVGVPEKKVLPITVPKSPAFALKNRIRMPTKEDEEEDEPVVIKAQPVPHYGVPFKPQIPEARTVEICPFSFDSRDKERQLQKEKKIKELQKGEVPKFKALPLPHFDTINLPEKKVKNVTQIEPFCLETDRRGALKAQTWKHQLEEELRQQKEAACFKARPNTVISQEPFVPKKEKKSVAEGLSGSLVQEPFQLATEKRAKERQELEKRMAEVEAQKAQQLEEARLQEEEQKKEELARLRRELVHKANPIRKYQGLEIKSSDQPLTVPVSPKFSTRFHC
inactive: ibrutinib 0.024 | [1] -0.01 | ralimetinib 0.003 | [2] -0.006 | [3] 0.036 | [4] -0.005 | [5] -0.008 | [6] 0.062 | [7] 0.001 | [8] -0.01 | vemurafenib -0.006 | [9] -0.013 | barasertib -0.036 | [10] 0.093 | volasertib 0.012 | [11] -0.035 | [12] 0.04 | [13] -0.007 | saracatinib 0.03 | sotrastaurin -0.016

TRAF2 isoform 2 (UniProt Q12933)
UniProt Q12933, sequence (Q12933 whole entry, looked up): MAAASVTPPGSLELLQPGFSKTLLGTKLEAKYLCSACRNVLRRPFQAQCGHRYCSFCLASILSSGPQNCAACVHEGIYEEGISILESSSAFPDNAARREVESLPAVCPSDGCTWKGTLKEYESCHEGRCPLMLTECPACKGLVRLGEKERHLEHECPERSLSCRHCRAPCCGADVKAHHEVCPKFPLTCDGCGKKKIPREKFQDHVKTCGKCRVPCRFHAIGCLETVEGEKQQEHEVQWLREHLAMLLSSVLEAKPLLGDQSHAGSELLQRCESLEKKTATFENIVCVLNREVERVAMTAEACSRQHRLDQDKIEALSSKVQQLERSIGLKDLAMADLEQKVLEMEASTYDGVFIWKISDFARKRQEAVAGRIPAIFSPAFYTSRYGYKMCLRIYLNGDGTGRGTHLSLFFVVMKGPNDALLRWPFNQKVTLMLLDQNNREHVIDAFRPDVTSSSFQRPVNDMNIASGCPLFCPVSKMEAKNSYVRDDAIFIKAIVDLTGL
inactive: ibrutinib -0.026 | [1] -0.002 | ralimetinib 0.022 | [2] -0.022 | [3] -0.051 | [4] -0.004 | [5] -0.028 | [6] 0.029 | [7] -0.009 | [8] -0.006 | vemurafenib -0.004 | [9] 0.012 | barasertib 0 | [10] 0.072 | volasertib -0.006 | [11] 0.013 | [12] -0.034 | [13] -0.032 | saracatinib -0.011 | sotrastaurin -0.029

TXNRD2 (UniProt Q9NNW7)
UniProt Q9NNW7, sequence (Q9NNW7 whole entry, looked up): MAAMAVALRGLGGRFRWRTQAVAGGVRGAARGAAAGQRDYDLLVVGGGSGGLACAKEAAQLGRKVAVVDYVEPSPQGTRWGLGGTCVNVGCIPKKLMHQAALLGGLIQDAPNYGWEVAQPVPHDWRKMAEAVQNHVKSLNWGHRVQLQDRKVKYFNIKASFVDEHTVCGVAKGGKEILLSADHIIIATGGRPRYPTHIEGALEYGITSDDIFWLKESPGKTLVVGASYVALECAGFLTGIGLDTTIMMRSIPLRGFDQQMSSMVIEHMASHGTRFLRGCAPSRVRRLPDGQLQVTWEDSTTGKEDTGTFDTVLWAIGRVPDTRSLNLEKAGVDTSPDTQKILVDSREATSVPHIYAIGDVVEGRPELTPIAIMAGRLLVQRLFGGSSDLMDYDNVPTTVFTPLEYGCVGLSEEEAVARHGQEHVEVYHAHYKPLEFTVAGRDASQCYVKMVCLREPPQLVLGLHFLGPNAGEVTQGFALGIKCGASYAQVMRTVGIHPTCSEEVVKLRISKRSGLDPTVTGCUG
inactive: ibrutinib 0.014 | [1] -0.002 | ralimetinib 0.025 | [2] -0.107 | [3] 0 | [4] 0.008 | [5] -0.038 | [6] -0.014 | [7] 0.001 | [8] 0.006 | vemurafenib -0.004 | [9] 0.036 | barasertib -0.047 | [10] 0.023 | volasertib -0.005 | [11] -0.008 | [12] -0.031 | [13] 0.082 | saracatinib 0 | sotrastaurin -0.021

THADA (UniProt Q6YHU6)
inactive: ibrutinib 0.011 | [1] 0.006 | ralimetinib -0.009 | [2] -0.029 | [3] -0.016 | [4] -0.01 | [5] 0.012 | [6] 0.028 | [7] 0.03 | [8] 0.013 | vemurafenib -0.006 | [9] 0.007 | barasertib 0.038 | [10] -0.028 | volasertib -0.037 | [11] 0.019 | [12] -0.029 | [13] 0.02 | saracatinib 0.029 | sotrastaurin 0.037

TSFM (UniProt P43897)
inactive: ibrutinib 0.004 | [1] -0.05 | ralimetinib 0.03 | [2] 0.026 | [3] 0.015 | [4] -0.024 | [5] -0.003 | [6] 0.116 | [7] 0.017 | [8] -0.063 | vemurafenib -0.007 | [9] 0.005 | barasertib 0.031 | [10] -0.041 | volasertib -0.089 | [11] 0.006 | [12] 0.081 | [13] -0.05 | saracatinib -0.014 | sotrastaurin -0.012

TNFAIP3 (UniProt P21580)
UniProt P21580, sequence (P21580 whole entry, looked up): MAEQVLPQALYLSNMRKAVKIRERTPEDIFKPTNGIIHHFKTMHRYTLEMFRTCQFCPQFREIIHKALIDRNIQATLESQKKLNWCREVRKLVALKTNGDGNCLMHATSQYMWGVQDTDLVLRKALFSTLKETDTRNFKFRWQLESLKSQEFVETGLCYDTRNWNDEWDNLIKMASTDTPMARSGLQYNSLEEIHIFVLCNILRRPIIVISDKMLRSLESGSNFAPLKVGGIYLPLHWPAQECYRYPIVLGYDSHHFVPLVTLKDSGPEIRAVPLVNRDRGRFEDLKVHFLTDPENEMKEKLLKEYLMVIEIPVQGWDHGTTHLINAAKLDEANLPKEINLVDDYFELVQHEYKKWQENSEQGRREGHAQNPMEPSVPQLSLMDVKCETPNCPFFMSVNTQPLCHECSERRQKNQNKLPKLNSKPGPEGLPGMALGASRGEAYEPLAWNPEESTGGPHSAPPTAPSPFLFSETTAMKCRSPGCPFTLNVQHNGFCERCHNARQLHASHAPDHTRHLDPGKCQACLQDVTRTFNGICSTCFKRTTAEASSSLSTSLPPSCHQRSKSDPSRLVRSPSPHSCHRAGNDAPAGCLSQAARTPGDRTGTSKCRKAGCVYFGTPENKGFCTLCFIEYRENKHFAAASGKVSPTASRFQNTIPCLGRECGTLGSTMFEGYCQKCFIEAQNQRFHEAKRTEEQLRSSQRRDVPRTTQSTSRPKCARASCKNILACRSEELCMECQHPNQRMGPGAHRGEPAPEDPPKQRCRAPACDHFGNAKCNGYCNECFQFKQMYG
inactive: ibrutinib -0.123 | [1] -0.1 | ralimetinib -0.056 | [2] 0.005 | [3] -0.045 | [4] 0.003 | [5] 0.016 | [6] -0.035 | [7] 0.068 | [8] 0.053 | [9] 0.004 | barasertib -0.015 | [10] -0.412 | volasertib -0.063 | [11] 0.051 | [12] -0.009 | [13] 0.017 | saracatinib 0.029 | sotrastaurin -0.006

THAP9 (UniProt Q9H5L6)
active: [12] -0.66
inactive: ibrutinib 0.038 | [1] -0.061 | ralimetinib -0.168 | [2] -0.332 | [5] -0.199 | [6] 0.234 | [7] 0.017 | [8] -0.087 | vemurafenib 0.199 | [9] 0.07 | barasertib 0.117 | [10] 0.309 | volasertib 0.088 | [11] -0.401 | [13] 0.151 | saracatinib 0 | sotrastaurin 0.076
